Assay results: the supplement of paper PMC11732987, “Enantioselective OTUD7B fragment discovery through chemoproteomics screening and high-throughput optimisation” (Communications Chemistry, 2025)

How the values were obtained:
Assay in all cases: log2 ratio of Biotin-Ahx-Ub-VS probe labelling (fragment/DMSO); higher = less target engagement (more negative = stronger competition), active = hit call of the paper (q ≤ 0.05, log2 ratio ≤ -1)
Conditions in all cases: compound concentration: 200 uM; treatment time: 3 h
USP42 = biological target: T1, USP42 (UniProt Q9H9J4)
T1 sequence (whole entry): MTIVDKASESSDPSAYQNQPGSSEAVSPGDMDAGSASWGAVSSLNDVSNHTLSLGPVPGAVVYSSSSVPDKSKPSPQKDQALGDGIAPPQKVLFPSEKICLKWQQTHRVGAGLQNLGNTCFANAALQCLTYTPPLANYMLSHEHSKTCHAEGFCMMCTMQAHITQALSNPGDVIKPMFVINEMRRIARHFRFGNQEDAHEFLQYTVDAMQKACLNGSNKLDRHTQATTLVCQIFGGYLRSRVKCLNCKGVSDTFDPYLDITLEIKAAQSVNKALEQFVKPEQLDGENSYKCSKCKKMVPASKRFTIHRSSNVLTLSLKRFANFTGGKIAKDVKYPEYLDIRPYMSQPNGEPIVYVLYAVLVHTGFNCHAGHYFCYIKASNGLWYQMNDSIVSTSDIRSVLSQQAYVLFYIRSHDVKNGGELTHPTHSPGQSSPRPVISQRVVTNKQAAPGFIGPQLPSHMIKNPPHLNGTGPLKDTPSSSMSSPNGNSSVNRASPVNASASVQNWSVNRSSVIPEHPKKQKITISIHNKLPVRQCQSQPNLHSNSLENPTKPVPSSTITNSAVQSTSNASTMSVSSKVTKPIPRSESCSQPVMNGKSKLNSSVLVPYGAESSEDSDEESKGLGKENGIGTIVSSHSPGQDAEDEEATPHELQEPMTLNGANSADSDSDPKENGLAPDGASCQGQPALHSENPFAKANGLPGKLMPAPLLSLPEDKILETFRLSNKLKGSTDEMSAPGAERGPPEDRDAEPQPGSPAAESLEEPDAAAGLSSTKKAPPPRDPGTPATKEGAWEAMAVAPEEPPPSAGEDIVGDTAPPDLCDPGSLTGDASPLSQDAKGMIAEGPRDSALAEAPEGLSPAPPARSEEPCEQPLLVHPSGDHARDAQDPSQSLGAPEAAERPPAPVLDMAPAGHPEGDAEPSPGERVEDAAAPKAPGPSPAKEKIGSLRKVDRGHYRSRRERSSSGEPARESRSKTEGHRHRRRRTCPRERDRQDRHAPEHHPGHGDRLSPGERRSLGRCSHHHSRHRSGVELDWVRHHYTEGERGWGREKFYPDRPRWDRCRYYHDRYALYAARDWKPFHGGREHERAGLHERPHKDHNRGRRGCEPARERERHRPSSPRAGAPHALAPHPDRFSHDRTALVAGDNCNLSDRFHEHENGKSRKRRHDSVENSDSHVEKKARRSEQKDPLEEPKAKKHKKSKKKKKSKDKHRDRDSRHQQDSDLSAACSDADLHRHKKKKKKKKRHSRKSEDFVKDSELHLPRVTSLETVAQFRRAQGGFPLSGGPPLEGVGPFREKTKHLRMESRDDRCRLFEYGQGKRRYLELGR
In short: (§1)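 Each value is an average log2 ratio of fragment to vehicle, tested by unpaired t-test. The underlying Spectronaut label-free quantities were global-median-normalised, and only proteins with ≥2 unique peptides were included. Triplicate HEK293T lysate samples (495 µg) were exposed to fragment at 200 µM or vehicle for 3 h, then to Biotin-Ahx-Ub-VS at 0.5 µM final for 1 h, before NeutrAvidin enrichment of labelled DUBs, LysC and trypsin digestion, and diaPASEF LC-MS/MS.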

USP46 = USP46 (UniProt P62068)
In short: as §1

USP47 = biological target: T2, USP47 (UniProt Q96K76)
T2 sequence (whole entry): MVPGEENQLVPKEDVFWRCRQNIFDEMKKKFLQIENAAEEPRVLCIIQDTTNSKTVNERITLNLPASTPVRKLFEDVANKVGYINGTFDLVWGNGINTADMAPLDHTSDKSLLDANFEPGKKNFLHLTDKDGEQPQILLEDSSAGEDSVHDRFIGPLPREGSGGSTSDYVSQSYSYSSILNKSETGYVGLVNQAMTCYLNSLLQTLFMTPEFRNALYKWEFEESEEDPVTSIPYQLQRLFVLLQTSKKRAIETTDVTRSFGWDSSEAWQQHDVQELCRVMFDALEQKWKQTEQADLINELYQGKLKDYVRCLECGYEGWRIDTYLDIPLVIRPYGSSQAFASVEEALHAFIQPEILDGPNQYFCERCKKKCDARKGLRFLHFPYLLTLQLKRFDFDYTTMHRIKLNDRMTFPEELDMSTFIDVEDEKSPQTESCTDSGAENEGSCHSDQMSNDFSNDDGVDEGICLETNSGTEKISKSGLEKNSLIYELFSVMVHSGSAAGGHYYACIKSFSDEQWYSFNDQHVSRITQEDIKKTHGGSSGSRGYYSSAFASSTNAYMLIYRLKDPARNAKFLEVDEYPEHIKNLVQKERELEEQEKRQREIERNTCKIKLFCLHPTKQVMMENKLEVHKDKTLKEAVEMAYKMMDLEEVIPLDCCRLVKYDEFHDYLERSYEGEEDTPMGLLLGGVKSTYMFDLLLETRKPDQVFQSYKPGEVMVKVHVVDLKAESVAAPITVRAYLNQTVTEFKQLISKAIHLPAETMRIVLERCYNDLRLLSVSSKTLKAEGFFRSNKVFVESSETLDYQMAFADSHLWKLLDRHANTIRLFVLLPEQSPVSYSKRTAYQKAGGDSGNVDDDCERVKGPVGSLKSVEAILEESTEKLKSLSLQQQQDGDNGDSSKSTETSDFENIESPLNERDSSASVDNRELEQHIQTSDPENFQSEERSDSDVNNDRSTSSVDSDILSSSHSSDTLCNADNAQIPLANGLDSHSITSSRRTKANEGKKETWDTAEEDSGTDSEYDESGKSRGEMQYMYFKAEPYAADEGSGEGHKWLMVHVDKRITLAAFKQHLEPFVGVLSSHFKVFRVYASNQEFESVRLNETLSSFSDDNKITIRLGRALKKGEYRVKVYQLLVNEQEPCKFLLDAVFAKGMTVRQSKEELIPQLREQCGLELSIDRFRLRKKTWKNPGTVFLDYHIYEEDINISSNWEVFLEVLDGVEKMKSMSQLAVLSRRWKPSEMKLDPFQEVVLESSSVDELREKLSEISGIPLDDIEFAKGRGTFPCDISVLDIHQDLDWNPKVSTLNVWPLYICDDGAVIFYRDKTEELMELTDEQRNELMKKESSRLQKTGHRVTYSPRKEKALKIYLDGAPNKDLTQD
In short: as §1

USP48 = biological target: T3, USP48 (UniProt Q86UV5)
T3 sequence (whole entry): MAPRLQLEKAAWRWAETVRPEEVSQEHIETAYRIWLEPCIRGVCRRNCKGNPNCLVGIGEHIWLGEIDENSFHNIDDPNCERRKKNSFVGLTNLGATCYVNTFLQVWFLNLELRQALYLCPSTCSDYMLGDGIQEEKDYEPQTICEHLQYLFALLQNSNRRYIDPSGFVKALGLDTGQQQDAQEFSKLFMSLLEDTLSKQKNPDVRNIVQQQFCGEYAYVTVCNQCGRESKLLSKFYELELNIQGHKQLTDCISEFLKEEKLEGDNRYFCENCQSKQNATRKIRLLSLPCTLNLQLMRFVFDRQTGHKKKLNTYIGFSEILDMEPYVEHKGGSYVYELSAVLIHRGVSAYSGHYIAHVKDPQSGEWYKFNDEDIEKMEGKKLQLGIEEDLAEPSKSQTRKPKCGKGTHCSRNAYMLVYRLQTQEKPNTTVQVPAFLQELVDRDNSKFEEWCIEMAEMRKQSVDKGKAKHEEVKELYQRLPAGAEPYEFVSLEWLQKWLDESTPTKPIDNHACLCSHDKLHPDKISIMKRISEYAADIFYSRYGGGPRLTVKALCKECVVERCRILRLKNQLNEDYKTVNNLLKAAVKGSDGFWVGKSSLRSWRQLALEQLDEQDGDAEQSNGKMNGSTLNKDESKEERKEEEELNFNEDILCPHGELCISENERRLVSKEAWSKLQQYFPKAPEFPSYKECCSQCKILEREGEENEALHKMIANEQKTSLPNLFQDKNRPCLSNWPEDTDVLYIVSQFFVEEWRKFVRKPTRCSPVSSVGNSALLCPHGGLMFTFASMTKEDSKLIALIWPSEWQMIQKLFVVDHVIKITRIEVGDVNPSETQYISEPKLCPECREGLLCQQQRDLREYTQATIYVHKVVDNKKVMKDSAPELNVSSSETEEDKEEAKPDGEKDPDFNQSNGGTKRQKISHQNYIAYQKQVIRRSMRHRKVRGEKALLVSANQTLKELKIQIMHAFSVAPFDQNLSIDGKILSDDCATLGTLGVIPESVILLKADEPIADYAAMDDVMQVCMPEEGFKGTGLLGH
In short: as §1

USP5 = biological target: T4, USP5 (UniProt P45974)
T4 sequence (whole entry): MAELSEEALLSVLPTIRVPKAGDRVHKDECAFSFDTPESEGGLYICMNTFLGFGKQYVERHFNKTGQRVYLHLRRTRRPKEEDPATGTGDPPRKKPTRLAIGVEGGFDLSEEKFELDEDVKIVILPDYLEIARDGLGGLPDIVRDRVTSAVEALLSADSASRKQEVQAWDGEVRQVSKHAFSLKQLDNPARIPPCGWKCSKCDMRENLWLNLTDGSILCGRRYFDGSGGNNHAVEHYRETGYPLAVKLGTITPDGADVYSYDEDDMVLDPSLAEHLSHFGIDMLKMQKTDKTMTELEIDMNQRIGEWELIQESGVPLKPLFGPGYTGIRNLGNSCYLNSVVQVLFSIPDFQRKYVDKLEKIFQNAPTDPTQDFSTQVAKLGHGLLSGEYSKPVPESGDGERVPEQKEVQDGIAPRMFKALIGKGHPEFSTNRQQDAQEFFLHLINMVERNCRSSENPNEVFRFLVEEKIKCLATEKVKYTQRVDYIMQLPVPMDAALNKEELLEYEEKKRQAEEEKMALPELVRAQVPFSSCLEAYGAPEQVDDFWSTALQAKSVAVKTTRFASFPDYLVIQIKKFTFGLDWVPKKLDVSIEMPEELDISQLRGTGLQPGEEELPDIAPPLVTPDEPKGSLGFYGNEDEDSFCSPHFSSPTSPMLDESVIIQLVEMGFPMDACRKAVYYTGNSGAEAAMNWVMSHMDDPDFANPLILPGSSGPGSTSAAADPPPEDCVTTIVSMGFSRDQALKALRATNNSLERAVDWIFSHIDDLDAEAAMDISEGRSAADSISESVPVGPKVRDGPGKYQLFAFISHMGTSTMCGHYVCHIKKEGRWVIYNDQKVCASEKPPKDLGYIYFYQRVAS
In short: as §1

USP54 = USP54 (UniProt Q70EL1)
In short: as §1

USP7 = USP7 (UniProt Q93009)
In short: as §1

USP8 = biological target: T5, USP8 (UniProt P40818)
T5 sequence (whole entry): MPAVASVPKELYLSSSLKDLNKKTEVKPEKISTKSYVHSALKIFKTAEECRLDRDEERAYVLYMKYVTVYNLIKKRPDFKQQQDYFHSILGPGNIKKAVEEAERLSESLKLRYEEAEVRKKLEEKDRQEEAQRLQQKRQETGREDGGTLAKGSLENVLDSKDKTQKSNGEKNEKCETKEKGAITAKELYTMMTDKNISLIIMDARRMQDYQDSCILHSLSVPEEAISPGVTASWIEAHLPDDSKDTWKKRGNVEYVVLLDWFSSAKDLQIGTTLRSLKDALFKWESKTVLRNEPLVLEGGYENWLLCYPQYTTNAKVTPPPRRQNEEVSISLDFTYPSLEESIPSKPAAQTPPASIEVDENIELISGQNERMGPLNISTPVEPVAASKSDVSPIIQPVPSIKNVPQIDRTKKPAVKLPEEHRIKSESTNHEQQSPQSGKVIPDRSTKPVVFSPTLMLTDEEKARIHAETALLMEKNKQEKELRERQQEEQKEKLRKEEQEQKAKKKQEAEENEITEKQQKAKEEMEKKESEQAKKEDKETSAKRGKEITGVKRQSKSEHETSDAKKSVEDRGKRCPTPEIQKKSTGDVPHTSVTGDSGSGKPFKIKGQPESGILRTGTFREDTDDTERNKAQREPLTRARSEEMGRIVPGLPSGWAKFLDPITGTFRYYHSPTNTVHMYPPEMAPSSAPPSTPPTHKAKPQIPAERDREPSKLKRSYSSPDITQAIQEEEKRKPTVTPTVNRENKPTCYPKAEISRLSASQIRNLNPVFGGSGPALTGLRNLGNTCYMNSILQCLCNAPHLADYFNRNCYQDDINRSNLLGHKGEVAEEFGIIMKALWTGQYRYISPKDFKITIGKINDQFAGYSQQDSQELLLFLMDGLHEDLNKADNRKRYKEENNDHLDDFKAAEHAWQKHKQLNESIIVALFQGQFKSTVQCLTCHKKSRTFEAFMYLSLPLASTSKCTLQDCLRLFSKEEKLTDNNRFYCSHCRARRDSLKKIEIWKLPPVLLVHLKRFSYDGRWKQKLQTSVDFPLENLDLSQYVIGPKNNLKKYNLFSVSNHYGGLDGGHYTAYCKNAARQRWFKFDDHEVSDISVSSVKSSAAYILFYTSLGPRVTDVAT
In short: as §1

USP9X = USP9X (UniProt Q93008)
In short: as §1

UniProt O00487 = biological target: UniProt O00487
In short: as §1

Measured: log2 ratio of Biotin-Ahx-Ub-VS probe labelling

Chain of USP7 (Q93009 whole entry, looked up): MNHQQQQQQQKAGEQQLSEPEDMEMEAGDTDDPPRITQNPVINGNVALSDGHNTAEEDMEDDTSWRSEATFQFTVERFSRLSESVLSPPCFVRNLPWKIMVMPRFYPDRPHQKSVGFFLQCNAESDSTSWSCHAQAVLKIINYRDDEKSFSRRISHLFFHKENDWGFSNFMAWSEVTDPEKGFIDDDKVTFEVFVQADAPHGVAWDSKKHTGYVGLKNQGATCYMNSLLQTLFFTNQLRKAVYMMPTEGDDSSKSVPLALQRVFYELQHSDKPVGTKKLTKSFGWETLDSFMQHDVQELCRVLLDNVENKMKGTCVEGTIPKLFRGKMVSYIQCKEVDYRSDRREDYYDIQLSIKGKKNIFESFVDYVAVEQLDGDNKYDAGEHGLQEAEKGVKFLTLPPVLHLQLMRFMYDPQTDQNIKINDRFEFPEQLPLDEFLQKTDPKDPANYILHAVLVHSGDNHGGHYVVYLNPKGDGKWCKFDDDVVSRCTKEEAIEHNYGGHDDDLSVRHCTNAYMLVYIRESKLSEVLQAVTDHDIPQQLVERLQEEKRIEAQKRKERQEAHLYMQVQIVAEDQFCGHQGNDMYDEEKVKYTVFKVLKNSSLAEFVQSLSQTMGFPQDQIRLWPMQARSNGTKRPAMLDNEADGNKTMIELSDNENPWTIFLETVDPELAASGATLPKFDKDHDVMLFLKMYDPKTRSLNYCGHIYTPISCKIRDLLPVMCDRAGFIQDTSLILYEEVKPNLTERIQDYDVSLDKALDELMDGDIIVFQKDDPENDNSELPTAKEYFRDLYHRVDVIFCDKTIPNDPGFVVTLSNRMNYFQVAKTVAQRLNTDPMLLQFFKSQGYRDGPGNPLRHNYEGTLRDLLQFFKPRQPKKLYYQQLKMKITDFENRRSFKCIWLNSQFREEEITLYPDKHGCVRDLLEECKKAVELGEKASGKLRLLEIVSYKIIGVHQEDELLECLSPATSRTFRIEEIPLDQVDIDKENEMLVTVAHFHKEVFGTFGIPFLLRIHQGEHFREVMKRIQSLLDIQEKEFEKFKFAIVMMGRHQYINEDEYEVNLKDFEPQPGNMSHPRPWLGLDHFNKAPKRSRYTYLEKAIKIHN
Chain of USP54 (Q70EL1 whole entry): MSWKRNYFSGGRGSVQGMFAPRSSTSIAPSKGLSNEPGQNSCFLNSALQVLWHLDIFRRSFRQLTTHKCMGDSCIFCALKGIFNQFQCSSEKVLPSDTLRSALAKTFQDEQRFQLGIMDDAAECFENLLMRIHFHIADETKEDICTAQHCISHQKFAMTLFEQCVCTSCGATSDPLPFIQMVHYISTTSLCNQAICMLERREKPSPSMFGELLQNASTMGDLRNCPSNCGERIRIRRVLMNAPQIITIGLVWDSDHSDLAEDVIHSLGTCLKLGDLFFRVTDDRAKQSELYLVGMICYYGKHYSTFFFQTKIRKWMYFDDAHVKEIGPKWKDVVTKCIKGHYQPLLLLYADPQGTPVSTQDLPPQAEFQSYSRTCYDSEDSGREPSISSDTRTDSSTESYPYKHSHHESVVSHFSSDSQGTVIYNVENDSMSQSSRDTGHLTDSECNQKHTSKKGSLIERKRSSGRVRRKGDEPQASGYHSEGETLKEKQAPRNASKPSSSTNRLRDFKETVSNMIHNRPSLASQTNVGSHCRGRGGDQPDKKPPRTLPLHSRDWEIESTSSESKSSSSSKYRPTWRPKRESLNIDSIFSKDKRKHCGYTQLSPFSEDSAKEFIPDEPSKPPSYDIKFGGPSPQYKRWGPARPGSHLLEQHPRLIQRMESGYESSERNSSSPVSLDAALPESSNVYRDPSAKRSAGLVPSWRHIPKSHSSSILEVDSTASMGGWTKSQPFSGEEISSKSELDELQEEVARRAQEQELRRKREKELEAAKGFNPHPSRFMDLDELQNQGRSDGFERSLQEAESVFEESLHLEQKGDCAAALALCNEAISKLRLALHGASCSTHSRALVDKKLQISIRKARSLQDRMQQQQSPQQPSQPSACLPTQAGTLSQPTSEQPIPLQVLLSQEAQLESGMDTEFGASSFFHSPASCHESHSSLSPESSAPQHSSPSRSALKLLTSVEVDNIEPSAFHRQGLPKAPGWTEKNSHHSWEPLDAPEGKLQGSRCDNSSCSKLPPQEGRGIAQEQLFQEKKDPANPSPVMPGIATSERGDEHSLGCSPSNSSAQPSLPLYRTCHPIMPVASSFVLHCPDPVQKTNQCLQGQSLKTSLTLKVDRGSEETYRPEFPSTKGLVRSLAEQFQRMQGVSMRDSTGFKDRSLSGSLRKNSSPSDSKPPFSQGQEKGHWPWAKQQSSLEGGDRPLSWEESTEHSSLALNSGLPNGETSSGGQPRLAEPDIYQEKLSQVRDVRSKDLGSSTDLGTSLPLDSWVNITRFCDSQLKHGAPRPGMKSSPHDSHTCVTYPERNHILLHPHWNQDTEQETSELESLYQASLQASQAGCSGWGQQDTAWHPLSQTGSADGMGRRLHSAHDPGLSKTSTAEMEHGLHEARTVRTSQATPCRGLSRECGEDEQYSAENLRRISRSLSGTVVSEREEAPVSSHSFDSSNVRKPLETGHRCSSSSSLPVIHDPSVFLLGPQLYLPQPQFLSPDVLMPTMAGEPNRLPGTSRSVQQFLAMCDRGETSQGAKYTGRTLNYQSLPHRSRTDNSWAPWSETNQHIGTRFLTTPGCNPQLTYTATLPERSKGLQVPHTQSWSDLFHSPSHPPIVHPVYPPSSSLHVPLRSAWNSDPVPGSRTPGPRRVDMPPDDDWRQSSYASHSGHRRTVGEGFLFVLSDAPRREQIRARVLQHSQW
Chain of USP46 (P62068 whole entry): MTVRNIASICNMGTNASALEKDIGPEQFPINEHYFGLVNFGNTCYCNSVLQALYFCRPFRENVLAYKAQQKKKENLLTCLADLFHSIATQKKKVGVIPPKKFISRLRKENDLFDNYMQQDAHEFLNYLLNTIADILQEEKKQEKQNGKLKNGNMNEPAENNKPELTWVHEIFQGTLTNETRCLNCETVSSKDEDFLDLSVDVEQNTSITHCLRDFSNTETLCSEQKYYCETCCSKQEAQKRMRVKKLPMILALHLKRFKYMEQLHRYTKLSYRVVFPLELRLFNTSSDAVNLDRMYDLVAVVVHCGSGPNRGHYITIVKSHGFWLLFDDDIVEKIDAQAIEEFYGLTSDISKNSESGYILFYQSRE
Chain of UniProt O00487 (O00487 whole entry): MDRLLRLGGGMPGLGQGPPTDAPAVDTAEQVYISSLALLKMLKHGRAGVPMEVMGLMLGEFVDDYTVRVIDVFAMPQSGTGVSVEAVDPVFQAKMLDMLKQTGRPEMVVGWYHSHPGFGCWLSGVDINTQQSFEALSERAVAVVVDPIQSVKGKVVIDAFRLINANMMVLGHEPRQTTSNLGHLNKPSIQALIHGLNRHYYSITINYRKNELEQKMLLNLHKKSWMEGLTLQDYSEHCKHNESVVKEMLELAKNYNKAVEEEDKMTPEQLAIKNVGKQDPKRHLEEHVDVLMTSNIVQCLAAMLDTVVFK

Cc1cc(CC(C)NC(=O)CCl)n[nH]1 (stereo not given)
inactive: USP42 -0.515 | USP46 -0.086 | USP47 0.219 | USP48 -0.0294 | USP5 -0.0909 | USP54 -0.195 | USP7 -0.0248 | USP8 -0.57 | USP9X -0.345 | UniProt O00487 -0.0204

Cc1ccc2nnc(CNC(=O)CCl)n2c1
inactive: USP42 0.336 | USP46 -0.000756 | USP47 0.13 | USP48 -0.0762 | USP5 0.114 | USP54 0.357 | USP7 0.0284 | USP8 0.28 | USP9X 0.0675 | UniProt O00487 -0.0931
